Data as given in PubChem BioAssay.
Values without a mark were called inactive. No rule for the calls is given here.

biological target: Pantothenate synthetase (Mycobacterium tuberculosis (strain ATCC 25618 / H37Rv)) (UniProt P9WIL5); experiment: Coupled enzyme confirmation of inhibitors against recombinant Mtb PanC (AID 375); settings: coupled enzyme assay; at 10 µM, active compounds read high;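 also: 0% = full reaction with vehicle and 100% = no enzyme background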
Sequence (P9WIL5 whole entry, looked up): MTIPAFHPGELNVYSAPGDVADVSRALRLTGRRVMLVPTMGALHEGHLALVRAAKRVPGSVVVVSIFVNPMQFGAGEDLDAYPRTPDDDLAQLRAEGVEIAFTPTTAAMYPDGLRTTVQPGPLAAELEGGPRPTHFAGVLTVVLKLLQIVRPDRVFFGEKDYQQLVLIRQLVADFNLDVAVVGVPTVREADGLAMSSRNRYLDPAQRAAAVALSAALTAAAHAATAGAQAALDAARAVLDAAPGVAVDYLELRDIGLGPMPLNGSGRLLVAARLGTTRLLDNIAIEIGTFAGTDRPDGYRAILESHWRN

SMILES | inhibition [%]
CCn1c(=N)n(CC(=O)c2ccco2)c2ccccc21 | 0
COCCn1c(NCc2ccc(C)cc2)nc2c1c(=O)[nH]c(=O)n2C | 10
CC(=O)[C@@]1(O)CC[C@H]2[C@@H]3C[C@H](C)C4=CC(=O)CC[C@]4(C)[C@H]3CC[C@@]21C | 1
Cc1sc2nc(CN3CCN(S(=O)(=O)c4cccc5nonc45)CC3)[nH]c(=O)c2c1C | 0
CCOC(=O)N1CCN(C(=O)CSc2nnc(-c3cccc(Cl)c3)o2)CC1 | 0
CC(C)NC(=O)NC(=O)COc1cccc2c1OC(C)(C)C2 | 0
CCOC(=O)C1=C(C)Nc2nc(SCC(=O)OC)nn2C1c1cc(F)cc(F)c1 (stereo not given) | 3
Cc1ccc(-n2ncc3c(Nc4c(C)n(C)n(-c5ccccc5)c4=O)ncnc32)c(C)c1 | 10
CCOC(=O)N1CCN(c2ncnc3c2[nH]c2ccc(OC)cc23)CC1 | 0
Cc1cc(C)c(C(=O)CSc2nnc(-c3ccccc3Br)o2)cc1C | 2
CCn1cc(SCC(=O)NCC2CCCO2)c2ccccc21 (stereo not given) | 0
CCCn1nnnc1SCC(=O)c1ccc2c(c1)OCCO2 | 11
COc1ccc(C2(C(=O)Nc3c(C)n(C)n(-c4ccccc4)c3=O)CCCC2)cc1OC | 1
O=C(c1cccs1)N1CCN=C1SCc1ccccc1 | 4
O=C(CSc1nnc(COc2ccc(Cl)cc2)o1)OC1CCCCC1 | 0
COCCn1c(=O)[nH]c2cc(C(=O)N3CCN(Cc4ccc5c(c4)OCO5)CC3)ccc2c1=O | 0
CCOc1ccc(NC(=O)CN2CCN(CC(=O)c3ccc(OCC)cc3)CC2)cc1 | 4
Cc1cc(Cl)ccc1OCC(=O)Nn1c(C)ccc1C | 0
Cc1nc(Nc2nc(=O)c3ccccc3n2C)nc2c(C)cccc12 | 0
CC(=O)Nc1nc(C)c(-c2csc(Nc3ccc(O)cc3)n2)s1 | 0

SMILES | inhibition [%]
O=C(Nc1ccc2c(c1)OCO2)C1CCCN1C(=O)Nc1ccccc1F (stereo not given) | 3
O=C(Cn1nc(Cc2cccnc2)c2ccccc2c1=O)Nc1ccc2c(c1)OCO2 | 0
O=C1CCC(c2ccccc2)N1C(=O)c1cccnc1 (stereo not given) | 0
Cc1ccc(-c2nnc3ccc(SCC(=O)NCc4ccco4)nn23)cc1 | 0
O=C(COc1ccc(=O)n(-c2ccccc2)n1)Nc1ccccc1 | 0
Cc1csc(NC(=O)C(Cc2ccccc2)n2cccc2)n1 (stereo not given) | 5
COC(=O)c1cc(O)c(OCc2ccccc2)c(O)c1 | 0
S=c1[nH]nc(Cc2ccccc2)n1-c1ccccc1 | 1
O=c1[nH]c(SCc2ccccc2Cl)nc2c1CCCC2 | 0
CCN(CC)c1ccc(NC(=O)CN2C(=O)CC(C)(C)S(=O)(=O)c3ccccc32)c(C)c1 | 0
O=C(CN1CCN(c2ccc(F)cc2)CC1)OCc1ccccc1 | 3
CCc1ccccc1OCCCCCNCCO | 3
O=C(Cn1c(=O)n(CC2CCCO2)c(=O)c2ccccc21)c1ccccc1 (stereo not given) | 0
O=C(CSc1nnc(-c2cnccn2)n1Cc1ccco1)c1ccc(Cl)cc1 | 0
CC1C=CC(C)C(C(=O)O)C1C(=O)O (stereo not given) | 0
Cc1ccc(Cl)cc1N1CCN(C(=O)CN2C(=O)c3cccc4cccc2c34)CC1 | 6
Clc1ccc(Cc2nn3c(-c4ccncc4)nnc3s2)cc1 | 0
O=C(Nc1cccnc1)Nc1ccc(F)c(Cl)c1 | 0
O=C(NC1CCN(Cc2ccccc2)CC1)C1CCN(S(=O)(=O)c2cccc3cccnc23)CC1 | 0
O=C1N[C@@H](Cc2cnc[nH]2)C(=O)N2CCC[C@@H]12 | 0
